In all, about 53,000 compounds went through this assay and about 900 (1.7%) showed an effect of 50% or more. The sample holds strong results, similar compounds and a random draw of the others, so the mix is not that of the screen.
Each compound was assayed on Mycobacterium tuberculosis (assay: Cornell - Phenotypic assay to identify agents that inhibit growth of Mycobacterium tuberculosis). Conditions: 10 mM as filed; unlikely as a test dose.
Format: functional
Design: scale not given: direction of the effect not stated beside the values

Structure (SMILES)	Percent Effect
CS(=O)(=O)NCCNCc1ccc(Br)s1.Cl	-4.859%
COCCn1ccc(=O)c(OCC(=O)Nc2ccc(OC)cc2)c1C	53.75%
CC(=O)Nc1nc(C(=O)NC(C)c2cccnc2)cs1 (centres undefined)	-20.46%
COc1cccc(Cn2ncnc2CCSC)c1	21.64%
CN(C)C[C@@H]1C[C@@H]2CN(C(=O)Cc3cccs3)CC[C@@H]2N1C	-13.85%
O=C(Cc1ccccc1)NCc1ccc(-c2ccccc2C(=O)O)cn1	48.74%
Cc1ccc(CN2CCN(c3ncccc3C(N)=O)CC2CCO)cc1 (centres undefined)	16.45%
Cn1cc(CC2CCN(C(=O)NCCc3cccc(O)c3)C2)cn1 (centres undefined)	9.063%
CC1c2cc(F)ccc2CCN1C(=O)c1[nH]c(=O)[nH]c(=O)c1N (centres undefined)	102.8%
O=C(COc1ccc(-c2ccccc2)nc1)NCC1CC1	18.89%
N#Cc1ncn(CCC(=O)Nc2cccc(Cl)c2)n1	68.3%
CC(NC(=O)Nc1nccs1)C(=O)NC1CCCC1 (centres undefined)	13.09%
CN(C)CC1(O)CCN(C(=O)Cc2ccc3c(c2)CCCC3)C1 (centres undefined)	27.93%
Cc1ccc(CN2CCC3(CC2)NC(=O)CC3c2ccccc2)s1.O=C(O)C(F)(F)F (centres undefined)	1.118%
Cn1cccc1C(=O)N1CC2(CCN(C(=O)c3cccnc3)C2)C1.O=C(O)C(F)(F)F	-3.792%
O=C(NCC1CCOC1)c1cc(-c2ccc(Cl)cc2)n[nH]1 (centres undefined)	-7.527%
Cc1ccc(-c2noc(C3CCN3C(=O)c3ccc(=O)[nH]n3)n2)s1 (centres undefined)	58.13%
O=C(CC(SC1CCCCC1)C(=O)O)c1ccc(Br)cc1 (centres undefined)	52.8%
Cn1cc(CN2CCCC23CCN(c2nc4ccccc4s2)CC3)cn1	13.88%
Cc1ccccc1CC1(CO)CCCN(c2ncnc3sccc23)C1 (centres undefined)	79.2%
Cc1ccc(-c2cccc(N3CCC(NC4CCOCC4)CC3)c2)cc1	33.16%
Cc1cc2nc(C(C)C)cc(N3CCSCC3)n2n1	-12.34%
CC(=O)c1nn(-c2ccccc2Cl)c(C)c1C(C)=O	14.3%
CCc1ccc(NC(=O)C(C)N2CCN(Cc3ncc[nH]3)CC2)cc1 (centres undefined)	-0.1574%
Cc1cc(-c2ccccc2)nc(C2CCCN2S(C)(=O)=O)n1 (centres undefined)	-11.27%
CN(c1ncccc1CNC(=O)c1cscn1)C1CCCCC1	20.11%
O=C1CC(c2ccsc2)c2sc(C(=O)O)c(-c3ccccc3)c2N1 (centres undefined)	-23.75%
O=C(C1CC1)N(Cc1ccc2cc[nH]c2c1)C1CC1	42.2%
Cc1cc(NCc2ccco2)nc2[nH]nc(N)c12	73.02%
